Assay results reported in ChEMBL document CHEMBL1157539, “Thousands of chemical starting points for antimalarial lead identification” (Nature, 2010).

test system: Plasmodium falciparum; assay: GSK_TCMDC: Inhibition of Plasmodium falciparum 3D7 in whole red blood cells, using parasite LDH activity as an index of growth. Test compounds present at 2uM; type: functional

**Q.** `CN(Cc1cc(C(F)(F)F)cc(C(F)(F)F)c1)C(=O)C1CNCC1c1ccc(F)cc1.Cl` (stereo not given) was tested. Which Inhibition did it give?
**A.** 92%

**Q.** For `CC(=O)Nc1cccc(C(=O)Nc2cccc(-c3ccc(-c4nc5cc(F)ccc5[nH]4)cc3)c2)c1`, which Inhibition is on record?
**A.** 95%

**Q.** With `Cc1ccc(CNC(=O)[C@H](Cc2ccccc2)Nc2cc(C)nc(NCC3CCCCC3)n2)cc1.O=C(O)C(F)(F)F` as the molecule, how does the Inhibition read?
**A.** 100%

**Q.** `O=C(COC(=O)c1cccc(S(=O)(=O)N2CCc3ccccc32)c1)NNC(=O)c1cccs1` was tested. Which Inhibition did it give?
**A.** 96%

**Q.** How did the Inhibition turn out when `O=C(Nc1nccs1)c1cn(-c2ccccc2)nc1-c1ccc(Cl)s1` was run?
**A.** 96%

**Q.** How did the Inhibition turn out when `CN(C)CCOc1cc(NC(=O)/C=C/c2cccc3ccccc23)ccc1I` was run?
**A.** 98%

**Q.** Which Inhibition does the source give for `COc1ccc(NC(=O)c2ccc(-c3nc(-c4cccc(C(F)(F)F)c4)cs3)cc2)cc1N1CCN(C)CC1` here?
**A.** 98%

**Q.** With `Cc1cc2c3c(N)nc(N)nc3ccc2n1C(C)C` as the molecule, how does the Inhibition read?
**A.** 93%

**Q.** `CC(C)N1CCN(c2ccc(OCCCN3CCN(c4cccc(Cl)c4Cl)CC3)c(C(F)(F)F)c2)CC1` was tested. Which Inhibition did it give?
**A.** 94%

**Q.** For `CCNc1cc(C(=O)N[C@@H](Cc2ccccc2)[C@H](O)CNC(C)(C)CC(C)(C)C)c(F)c(N2CCCCS2(=O)=O)c1`, which Inhibition is on record?
**A.** 94%

**Q.** How did the Inhibition turn out when `CC(=O)Nc1ccc(CN2Cc3ccc(NC(=O)Nc4ccc(Oc5ccccc5)cc4)cc3C2)s1` was run?
**A.** 91%

**Q.** With `CN(C)CCn1c(N)c(-c2nc3ccccc3s2)c2nc(C#N)c(C#N)nc21` as the molecule, how does the Inhibition read?
**A.** 94%

**Q.** For `CC[C@H](C)CNC(=O)c1cncc(-c2ccc(CNCCOc3ccccc3)cc2)c1.O=C(O)C(F)(F)F`, which Inhibition is on record?
**A.** 90%

**Q.** How did the Inhibition turn out when `Cc1nc2ccc3ccc(CNc4ccc(C#N)cc4)cc3c2c(=O)[nH]1` was run?
**A.** 84%

**Q.** Which Inhibition does the source give for `Cn1nc(-c2ccc(CNC3CCc4ccccc43)cc2)c2cnc(NCCN3CCCC3)nc21` (stereo not given) here?
**A.** 99%

**Q.** With `Cn1cnc2c(SCc3ccc(OCc4ccccc4)cc3)ncnc21` as the molecule, how does the Inhibition read?
**A.** 95%

**Q.** For `CN1CCC(OC(=O)c2cc3cc(-c4ccccc4)ccc3n2S(=O)(=O)c2ccccc2)CC1.Cl`, which Inhibition is on record?
**A.** 88%

**Q.** `CC(C)(CNC(=O)C1CCN(CCOCc2ccccc2)CC1)c1nc(-c2ccc(Cl)c(O)c2)c(-c2ccncc2)[nH]1.Cl` was tested. Which Inhibition did it give?
**A.** 100%

**Q.** With `Cl.O=C(Nc1ccc(NC2=NCCN2)cc1)c1ccc(C(=O)Nc2ccc(NC3=NCCN3)cc2)cc1` as the molecule, how does the Inhibition read?
**A.** 91%

**Q.** How did the Inhibition turn out when `O=C(Nc1ccc(CN2CCCCC2)cc1)c1ccc(COc2ccc([N+](=O)[O-])cc2)o1` was run?
**A.** 86%

**Q.** `FC(F)(F)c1ccc2[nH]c(-c3ccc(-c4cccc(CNCCN5CCNCC5)c4)cc3)nc2c1.O=C(O)C(F)(F)F` was tested. Which Inhibition did it give?
**A.** 92%

**Q.** For `CCOC(=O)c1cc(C(=O)OC)c2ccccn12`, which Inhibition is on record?
**A.** 97%

**Q.** For `Cc1nc(N)nc(N)c1OCCCCOc1ccccc1.Cl.O`, which Inhibition is on record?
**A.** 94%

**Q.** How did the Inhibition turn out when `Cc1cc2c(cc1C(F)(F)F)N(C(=O)Nc1cc(C(=O)NC3CCN(Cc4ccccc4)C3)cc(C(F)(F)F)c1)CC2.Cl` (stereo not given) was run?
**A.** 100%

**Q.** With `O=[N+]([O-])c1cccc(/C=N/Nc2ccnc3ccc(C(F)(F)F)cc23)c1` as the molecule, how does the Inhibition read?
**A.** 96%

**Q.** Which Inhibition does the source give for `Cc1ccc(Oc2c(-c3ccccc3CN3CCCC3CN(C)C)cnn(C)c2=O)cn1.O=C(O)C(F)(F)F` (stereo not given) here?
**A.** 88%

**Q.** Which Inhibition does the source give for `CCOc1ccc(C(=O)Nc2cc(Br)c3c(c2)CNCC3)cc1Cl.Cl` here?
**A.** 92%

**Q.** For `Cc1ncccc1C(=O)Nc1cccc(-c2cccc(-c3nc4cc(C(F)(F)F)ccc4[nH]3)c2)c1`, which Inhibition is on record?
**A.** 96%

**Q.** `CC(C)c1ccc(OCC(O)CN(C)C(C)C(O)c2ccccc2)c(Br)c1.Cl` (stereo not given) was tested. Which Inhibition did it give?
**A.** 95%

**Q.** For `Cc1cccc2nc(-c3cccc(-c4ccc(CNCc5cnn(-c6ccccc6)n5)cc4)c3)[nH]c12.O=C(O)C(F)(F)F`, which Inhibition is on record?
**A.** 100%

**Q.** How did the Inhibition turn out when `Cc1cc(N[C@@H](Cc2ccccc2)C(=O)NCCOc2ccccc2)nc(Nc2ccccc2)n1.O=C(O)C(F)(F)F` was run?
**A.** 100%

**Q.** How did the Inhibition turn out when `CCOc1ccc2c(N/N=C/c3cccc([N+](=O)[O-])c3)cc(C)nc2c1` was run?
**A.** 100%

**Q.** How did the Inhibition turn out when `O=C(Nc1ccc2c(c1)CCN(C1CCC1)CC2)c1cn(-c2ccccc2)nc1-c1ccccc1.O=C(O)C(F)(F)F` was run?
**A.** 100%

**Q.** For `Cl.O=C(Nc1ccnc2ccccc12)NC1CCN(CCc2ccccc2)CC1`, which Inhibition is on record?
**A.** 100%

**Q.** Which Inhibition does the source give for `Cl.OCCNc1nc(Nc2ccccc2)nc2ccccc12` here?
**A.** 93%

**Q.** For `Cc1cc(=O)c2cc(-c3ccc(OC(F)(F)F)cc3)ccc2[nH]1`, which Inhibition is on record?
**A.** 96%

**Q.** How did the Inhibition turn out when `CN1CCN(CC(O)CNC(=O)Nc2ccc(Br)cc2)CC1.O=C(O)C(F)(F)F` (stereo not given) was run?
**A.** 100%

**Q.** How did the Inhibition turn out when `Cc1ccc(-c2nnc(Nc3ccc(C(=O)N4CCCCC4)cc3)c3ccccc23)cc1S(=O)(=O)NCC1CCCO1` (stereo not given) was run?
**A.** 99%

**Q.** Which Inhibition does the source give for `CN(c1ccc(NC(=O)Nc2cc(C(C)(C)C)on2)cc1)c1ccnc(NCCOC(=O)Nc2cc(C(C)(C)C)on2)n1.O=C(O)C(F)(F)F` here?
**A.** 100%

**Q.** How did the Inhibition turn out when `CNS(=O)(=O)Cc1ccc(Nc2nccc(Nc3cccc4c3cnn4C(=O)Nc3ccccc3)n2)cc1` was run?
**A.** 89%
